# From PMC7862700, “An all-to-all approach to the identification of sequence-specific readers for epigenetic DNA modifications on cytosine”
# Assays:
# Test in all cases: DAPPL (digital affinity profiling via proximity ligation, sequencing); 10 mM Tris-HCl pH 7.5, 50 mM NaCl, 1 mM DTT, 4% glycerol, room temperature, 30 min; GST-TFs on glutathione beads, 16-mer random dsDNA library, 0.1% formaldehyde crosslink after washing; high values mean tight binding
# FEV = target: T1, FEV (Homo sapiens, UniProt Q99581 1-238); details: protein: recombinant; tags: N-terminal GST; dsDNA, one strand shown
# T1 sequence: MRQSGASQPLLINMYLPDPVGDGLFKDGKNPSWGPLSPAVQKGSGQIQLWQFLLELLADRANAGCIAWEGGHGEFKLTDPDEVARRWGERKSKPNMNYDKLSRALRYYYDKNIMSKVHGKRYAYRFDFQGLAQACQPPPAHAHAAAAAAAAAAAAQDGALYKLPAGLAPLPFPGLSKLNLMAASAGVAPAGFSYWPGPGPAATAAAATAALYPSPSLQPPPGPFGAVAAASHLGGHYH
# In short: (§1)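 GST fusions of human transcription factors were expressed in yeast and captured with glutathione beads. Once given DNA barcodes and pooled alongside a tag-only sample, they were incubated for 30 min at room temperature with 200 nmole of a random double-stranded 16-mer DNA library in Tris/NaCl/DTT/glycerol buffer, then washed, crosslinked (0.1% formaldehyde), proximity-ligated, PCR-amplified and sequenced on an Illumina NextSeq500. The binding signal of each hexamer is its read frequency for a factor divided by its frequency for the tag-only sample.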
# ETV5 = ETV5 (Homo sapiens, UniProt P41161 1-510); details: protein: recombinant; tags: N-terminal GST; dsDNA, one strand shown
# ETV5, sequence (P41161 whole entry): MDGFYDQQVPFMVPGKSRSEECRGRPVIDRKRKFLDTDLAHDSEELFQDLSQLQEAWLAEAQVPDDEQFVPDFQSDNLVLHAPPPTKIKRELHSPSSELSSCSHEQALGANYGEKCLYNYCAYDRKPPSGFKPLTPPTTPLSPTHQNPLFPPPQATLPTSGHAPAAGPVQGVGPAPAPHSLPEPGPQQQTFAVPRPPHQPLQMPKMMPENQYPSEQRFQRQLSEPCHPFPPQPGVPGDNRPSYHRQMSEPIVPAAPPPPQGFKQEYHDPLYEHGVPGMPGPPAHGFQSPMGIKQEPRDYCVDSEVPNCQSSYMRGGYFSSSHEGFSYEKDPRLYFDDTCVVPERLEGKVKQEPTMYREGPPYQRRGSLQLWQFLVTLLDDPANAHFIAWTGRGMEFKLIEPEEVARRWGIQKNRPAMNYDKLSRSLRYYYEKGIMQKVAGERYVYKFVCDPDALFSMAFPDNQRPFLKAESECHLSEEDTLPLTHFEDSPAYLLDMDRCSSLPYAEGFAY
# In short: as §1
# HSF1 = HSF1 (Homo sapiens, UniProt Q00613 1-529); details: protein: recombinant; tags: N-terminal GST; chain copies: 3; dsDNA, one strand shown
# HSF1, sequence (Q00613 whole entry): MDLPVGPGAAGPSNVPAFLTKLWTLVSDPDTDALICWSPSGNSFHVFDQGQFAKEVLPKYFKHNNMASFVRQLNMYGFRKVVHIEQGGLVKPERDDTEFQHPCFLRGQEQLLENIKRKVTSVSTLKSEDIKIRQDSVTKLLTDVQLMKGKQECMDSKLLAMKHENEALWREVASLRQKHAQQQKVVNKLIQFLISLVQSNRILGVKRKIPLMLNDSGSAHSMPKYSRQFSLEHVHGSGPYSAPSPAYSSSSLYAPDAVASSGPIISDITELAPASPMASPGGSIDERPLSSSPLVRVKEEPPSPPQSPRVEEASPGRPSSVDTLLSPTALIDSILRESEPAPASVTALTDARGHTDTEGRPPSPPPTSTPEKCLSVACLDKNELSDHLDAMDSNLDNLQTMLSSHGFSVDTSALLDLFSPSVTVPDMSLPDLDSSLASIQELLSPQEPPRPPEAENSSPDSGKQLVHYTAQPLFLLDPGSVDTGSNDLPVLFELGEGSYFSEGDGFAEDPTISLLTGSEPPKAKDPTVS
# In short: as §1
# SPIC = target: T2, SPIC (Homo sapiens, UniProt Q8N5J4 1-248); details: protein: recombinant; tags: N-terminal GST; dsDNA, one strand shown
# T2 sequence: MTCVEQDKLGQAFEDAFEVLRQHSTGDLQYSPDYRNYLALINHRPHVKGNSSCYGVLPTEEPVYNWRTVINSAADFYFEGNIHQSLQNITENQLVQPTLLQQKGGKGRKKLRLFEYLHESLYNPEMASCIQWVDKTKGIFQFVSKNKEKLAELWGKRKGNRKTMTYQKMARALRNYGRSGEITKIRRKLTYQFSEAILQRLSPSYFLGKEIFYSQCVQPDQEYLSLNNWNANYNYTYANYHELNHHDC
# In short: as §1
# ELF4 = ELF4 (Homo sapiens, UniProt Q99607 1-663); details: protein: recombinant; tags: N-terminal GST; dsDNA, one strand shown
# ELF4, sequence (Q99607 whole entry): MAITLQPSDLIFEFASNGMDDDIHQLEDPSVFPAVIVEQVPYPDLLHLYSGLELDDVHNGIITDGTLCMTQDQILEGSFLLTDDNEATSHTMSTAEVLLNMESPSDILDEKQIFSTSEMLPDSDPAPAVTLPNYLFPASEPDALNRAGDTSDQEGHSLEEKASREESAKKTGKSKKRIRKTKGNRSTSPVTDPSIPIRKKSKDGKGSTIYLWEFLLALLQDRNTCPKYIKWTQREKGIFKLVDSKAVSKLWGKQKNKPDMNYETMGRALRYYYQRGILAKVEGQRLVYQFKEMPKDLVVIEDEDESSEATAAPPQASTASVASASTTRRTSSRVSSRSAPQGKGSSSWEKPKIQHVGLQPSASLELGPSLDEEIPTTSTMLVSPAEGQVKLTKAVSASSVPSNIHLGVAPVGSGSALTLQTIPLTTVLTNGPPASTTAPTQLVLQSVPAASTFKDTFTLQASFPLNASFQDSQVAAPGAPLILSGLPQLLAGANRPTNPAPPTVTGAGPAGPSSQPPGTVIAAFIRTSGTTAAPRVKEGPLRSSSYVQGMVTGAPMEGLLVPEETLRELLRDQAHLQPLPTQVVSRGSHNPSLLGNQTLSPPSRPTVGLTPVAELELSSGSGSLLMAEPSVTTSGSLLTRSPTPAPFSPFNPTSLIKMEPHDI
# In short: as §1
# ELK4 = target: T3, ELK4 (Homo sapiens, UniProt P28324-2 1-405); details: protein: recombinant; tags: N-terminal GST; dsDNA, one strand shown
# T3 sequence: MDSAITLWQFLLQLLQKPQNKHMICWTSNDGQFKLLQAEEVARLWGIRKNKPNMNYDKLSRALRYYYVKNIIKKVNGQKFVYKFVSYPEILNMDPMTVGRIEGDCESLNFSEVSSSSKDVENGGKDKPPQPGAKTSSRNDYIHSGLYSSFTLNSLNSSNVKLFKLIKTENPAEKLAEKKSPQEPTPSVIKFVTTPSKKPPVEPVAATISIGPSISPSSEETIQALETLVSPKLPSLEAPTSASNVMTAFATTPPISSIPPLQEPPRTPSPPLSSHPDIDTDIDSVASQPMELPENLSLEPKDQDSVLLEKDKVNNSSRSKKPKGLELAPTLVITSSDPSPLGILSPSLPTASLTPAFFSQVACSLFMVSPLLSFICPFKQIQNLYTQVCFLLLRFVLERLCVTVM
# In short: as §1
# ETV2 = target: T4, ETV2 (Homo sapiens, UniProt O00321 1-342); details: protein: recombinant; tags: N-terminal GST; dsDNA, one strand shown
# T4 sequence: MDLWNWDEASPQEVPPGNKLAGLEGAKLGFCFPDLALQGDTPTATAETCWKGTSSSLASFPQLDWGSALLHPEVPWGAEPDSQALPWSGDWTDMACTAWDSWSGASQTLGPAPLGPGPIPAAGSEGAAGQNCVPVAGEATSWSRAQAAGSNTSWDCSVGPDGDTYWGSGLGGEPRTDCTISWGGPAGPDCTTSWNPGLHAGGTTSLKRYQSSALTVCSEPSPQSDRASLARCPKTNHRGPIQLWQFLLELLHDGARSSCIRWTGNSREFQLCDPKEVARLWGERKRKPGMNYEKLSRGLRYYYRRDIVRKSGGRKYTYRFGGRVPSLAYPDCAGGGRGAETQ
# In short: as §1
# ELF3 = target: T5, ELF3 (Homo sapiens, UniProt P78545 1-371); details: protein: recombinant; tags: N-terminal GST; dsDNA, one strand shown
# T5 sequence: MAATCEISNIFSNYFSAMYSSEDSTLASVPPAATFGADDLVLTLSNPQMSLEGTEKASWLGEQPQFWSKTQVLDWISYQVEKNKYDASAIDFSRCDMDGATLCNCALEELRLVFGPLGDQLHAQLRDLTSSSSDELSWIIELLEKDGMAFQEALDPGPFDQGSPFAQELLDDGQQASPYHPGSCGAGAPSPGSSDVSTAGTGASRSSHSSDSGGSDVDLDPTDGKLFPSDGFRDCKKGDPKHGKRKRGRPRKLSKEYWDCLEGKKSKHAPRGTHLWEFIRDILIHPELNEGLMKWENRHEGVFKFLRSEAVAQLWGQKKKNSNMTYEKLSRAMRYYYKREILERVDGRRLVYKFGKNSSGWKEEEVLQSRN
# In short: as §1
# CRX = CRX (Homo sapiens, UniProt O43186 1-299); details: protein: recombinant; tags: N-terminal GST; dsDNA, one strand shown
# CRX, sequence (O43186 whole entry): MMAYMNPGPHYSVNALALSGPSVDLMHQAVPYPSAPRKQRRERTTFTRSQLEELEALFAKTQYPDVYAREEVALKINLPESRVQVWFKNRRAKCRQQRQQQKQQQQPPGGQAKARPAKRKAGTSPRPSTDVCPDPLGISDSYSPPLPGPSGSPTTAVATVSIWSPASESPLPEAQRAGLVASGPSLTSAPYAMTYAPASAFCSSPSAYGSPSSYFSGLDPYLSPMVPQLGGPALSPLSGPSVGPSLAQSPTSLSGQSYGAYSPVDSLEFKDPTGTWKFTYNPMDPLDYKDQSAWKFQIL
# In short: as §1
# ETV1 = ETV1 (Homo sapiens, UniProt P50549 1-477); details: protein: recombinant; tags: N-terminal GST; dsDNA, one strand shown
# ETV1, sequence (P50549 whole entry): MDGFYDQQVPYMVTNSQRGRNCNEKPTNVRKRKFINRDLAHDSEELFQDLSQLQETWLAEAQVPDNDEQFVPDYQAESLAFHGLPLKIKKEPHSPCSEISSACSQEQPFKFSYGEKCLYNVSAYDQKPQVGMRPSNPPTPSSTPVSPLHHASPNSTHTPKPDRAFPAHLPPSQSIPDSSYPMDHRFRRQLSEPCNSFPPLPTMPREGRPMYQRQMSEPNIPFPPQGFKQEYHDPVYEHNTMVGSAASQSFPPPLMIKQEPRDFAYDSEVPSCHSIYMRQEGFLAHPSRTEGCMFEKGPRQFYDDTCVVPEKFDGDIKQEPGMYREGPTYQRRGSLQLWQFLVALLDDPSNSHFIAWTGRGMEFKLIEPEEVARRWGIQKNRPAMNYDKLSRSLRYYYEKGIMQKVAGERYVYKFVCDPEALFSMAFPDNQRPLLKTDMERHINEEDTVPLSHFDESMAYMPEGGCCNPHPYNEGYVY
# In short: as §1
# ERF = target: T6, ERF (Homo sapiens, UniProt P50548 1-548); details: protein: recombinant; tags: N-terminal GST; dsDNA, one strand shown
# T6 sequence: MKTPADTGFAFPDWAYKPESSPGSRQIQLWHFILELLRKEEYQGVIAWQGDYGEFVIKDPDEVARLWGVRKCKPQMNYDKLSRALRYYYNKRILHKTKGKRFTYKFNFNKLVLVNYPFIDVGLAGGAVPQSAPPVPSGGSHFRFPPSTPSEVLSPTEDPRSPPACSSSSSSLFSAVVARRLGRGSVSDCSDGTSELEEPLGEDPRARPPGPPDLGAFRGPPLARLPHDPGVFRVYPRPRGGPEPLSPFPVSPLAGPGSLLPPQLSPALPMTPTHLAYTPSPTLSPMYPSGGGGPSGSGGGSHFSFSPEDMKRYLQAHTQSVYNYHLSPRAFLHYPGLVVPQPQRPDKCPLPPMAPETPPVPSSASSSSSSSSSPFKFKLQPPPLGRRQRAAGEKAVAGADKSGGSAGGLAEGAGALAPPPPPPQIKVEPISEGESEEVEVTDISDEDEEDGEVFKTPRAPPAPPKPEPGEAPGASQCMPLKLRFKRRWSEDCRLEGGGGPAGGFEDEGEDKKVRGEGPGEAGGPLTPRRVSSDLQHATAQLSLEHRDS
# In short: as §1
# ETV3L = target: T7, ETV3L (Homo sapiens, UniProt Q6ZN32 1-361); details: protein: recombinant; tags: N-terminal GST; dsDNA, one strand shown
# T7 sequence: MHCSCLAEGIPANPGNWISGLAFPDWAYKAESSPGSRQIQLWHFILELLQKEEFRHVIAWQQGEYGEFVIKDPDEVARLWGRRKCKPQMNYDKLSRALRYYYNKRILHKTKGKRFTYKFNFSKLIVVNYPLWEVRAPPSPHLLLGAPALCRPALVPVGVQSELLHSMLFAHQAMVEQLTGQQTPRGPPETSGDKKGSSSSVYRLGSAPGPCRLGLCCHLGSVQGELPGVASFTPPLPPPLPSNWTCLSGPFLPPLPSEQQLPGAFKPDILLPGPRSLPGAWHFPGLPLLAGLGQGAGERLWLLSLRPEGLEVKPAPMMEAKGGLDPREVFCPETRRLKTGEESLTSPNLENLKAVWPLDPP
# In short: as §1
# ETS2 = target: T8, ETS2 (Homo sapiens, UniProt P15036 1-469); details: protein: recombinant; tags: N-terminal GST; dsDNA, one strand shown
# T8 sequence: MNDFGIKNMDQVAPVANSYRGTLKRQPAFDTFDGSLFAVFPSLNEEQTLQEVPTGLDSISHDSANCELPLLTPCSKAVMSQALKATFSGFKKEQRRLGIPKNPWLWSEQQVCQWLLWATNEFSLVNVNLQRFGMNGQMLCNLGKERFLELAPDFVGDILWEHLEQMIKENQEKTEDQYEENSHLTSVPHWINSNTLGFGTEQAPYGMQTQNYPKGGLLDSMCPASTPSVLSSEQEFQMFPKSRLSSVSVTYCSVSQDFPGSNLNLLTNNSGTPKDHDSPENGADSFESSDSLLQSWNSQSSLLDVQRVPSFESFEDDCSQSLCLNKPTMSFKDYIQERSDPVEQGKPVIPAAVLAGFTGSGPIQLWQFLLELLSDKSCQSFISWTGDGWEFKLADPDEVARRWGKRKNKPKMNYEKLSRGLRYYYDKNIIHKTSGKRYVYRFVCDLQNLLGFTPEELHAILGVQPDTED
# In short: as §1
# SPDEF = target: T9, SPDEF (Homo sapiens, UniProt O95238 1-335); details: protein: recombinant; tags: N-terminal GST; dsDNA, one strand shown
# T9 sequence: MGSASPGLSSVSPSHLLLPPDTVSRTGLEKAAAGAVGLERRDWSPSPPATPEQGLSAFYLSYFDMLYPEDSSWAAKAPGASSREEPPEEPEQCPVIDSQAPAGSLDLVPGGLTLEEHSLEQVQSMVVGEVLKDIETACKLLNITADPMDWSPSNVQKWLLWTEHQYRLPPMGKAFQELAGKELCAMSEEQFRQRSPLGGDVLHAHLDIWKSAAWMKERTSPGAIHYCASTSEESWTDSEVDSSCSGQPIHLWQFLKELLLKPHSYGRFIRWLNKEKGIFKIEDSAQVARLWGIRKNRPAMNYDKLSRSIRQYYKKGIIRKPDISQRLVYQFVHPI
# In short: as §1
# ETV7 = target: T10, ETV7 (Homo sapiens, UniProt Q9Y603 1-341); details: protein: recombinant; tags: N-terminal GST; dsDNA, one strand shown
# T10 sequence: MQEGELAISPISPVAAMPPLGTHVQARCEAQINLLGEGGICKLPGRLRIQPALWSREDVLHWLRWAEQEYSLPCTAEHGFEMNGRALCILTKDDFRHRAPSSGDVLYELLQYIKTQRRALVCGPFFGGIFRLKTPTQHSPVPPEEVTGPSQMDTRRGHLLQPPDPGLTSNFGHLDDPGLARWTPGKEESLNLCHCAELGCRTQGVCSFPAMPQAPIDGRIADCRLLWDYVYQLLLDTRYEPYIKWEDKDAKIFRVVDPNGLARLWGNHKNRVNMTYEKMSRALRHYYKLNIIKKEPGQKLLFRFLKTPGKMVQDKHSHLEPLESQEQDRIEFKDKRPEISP
# In short: as §1
# ELF5 = target: T11, ELF5 (Homo sapiens, UniProt Q9UKW6-2 1-255); details: protein: recombinant; tags: N-terminal GST; dsDNA, one strand shown
# T11 sequence: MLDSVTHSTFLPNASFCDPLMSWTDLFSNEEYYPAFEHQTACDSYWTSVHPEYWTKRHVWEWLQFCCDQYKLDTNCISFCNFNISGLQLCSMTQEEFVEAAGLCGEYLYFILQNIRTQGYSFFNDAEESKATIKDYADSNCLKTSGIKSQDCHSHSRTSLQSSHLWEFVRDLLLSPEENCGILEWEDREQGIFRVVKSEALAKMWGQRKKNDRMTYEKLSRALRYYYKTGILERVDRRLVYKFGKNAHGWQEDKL
# In short: as §1
# ETV3 = target: T12, ETV3 (Homo sapiens, UniProt P41162-2 1-143); details: protein: recombinant; tags: N-terminal GST; dsDNA, one strand shown
# T12 sequence: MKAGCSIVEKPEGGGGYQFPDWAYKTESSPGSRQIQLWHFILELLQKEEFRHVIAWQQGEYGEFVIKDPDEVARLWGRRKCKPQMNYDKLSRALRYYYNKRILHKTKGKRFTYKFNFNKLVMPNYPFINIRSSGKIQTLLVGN
# In short: as §1
# ETV6 = ETV6 (Homo sapiens, UniProt P41212 1-452); details: protein: recombinant; tags: N-terminal GST; dsDNA, one strand shown
# ETV6, sequence (P41212 whole entry): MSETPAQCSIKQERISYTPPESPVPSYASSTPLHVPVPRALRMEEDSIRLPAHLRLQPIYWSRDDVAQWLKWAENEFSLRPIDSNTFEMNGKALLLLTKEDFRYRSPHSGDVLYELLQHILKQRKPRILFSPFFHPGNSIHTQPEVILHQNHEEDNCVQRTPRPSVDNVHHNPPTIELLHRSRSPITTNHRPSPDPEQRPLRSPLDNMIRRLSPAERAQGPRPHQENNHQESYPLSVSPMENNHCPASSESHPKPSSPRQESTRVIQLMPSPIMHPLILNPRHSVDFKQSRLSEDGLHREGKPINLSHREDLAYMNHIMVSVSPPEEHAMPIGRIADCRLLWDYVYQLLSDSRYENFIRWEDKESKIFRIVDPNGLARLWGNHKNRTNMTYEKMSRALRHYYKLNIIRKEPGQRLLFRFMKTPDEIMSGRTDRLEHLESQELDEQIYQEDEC
# In short: as §1
sequence,measurement,setting,value
GACTCC,binding signal,FEV,"1.32 fold enrichment (6-mer frequency, TF over GST control)"
same,binding signal,ETV5,"1.27 fold enrichment (6-mer frequency, TF over GST control)"
same,binding signal,HSF1,"1.05 fold enrichment (6-mer frequency, TF over GST control)"
same,binding signal,SPIC,"1.34 fold enrichment (6-mer frequency, TF over GST control)"
same,binding signal,ELF4,"1.43 fold enrichment (6-mer frequency, TF over GST control)"
same,binding signal,ELK4,"1.12 fold enrichment (6-mer frequency, TF over GST control)"
same,binding signal,ETV2,"1.26 fold enrichment (6-mer frequency, TF over GST control)"
same,binding signal,ELF3,"1.25 fold enrichment (6-mer frequency, TF over GST control)"
same,binding signal,CRX,"1.02 fold enrichment (6-mer frequency, TF over GST control)"
same,binding signal,ETV1,"1.29 fold enrichment (6-mer frequency, TF over GST control)"
same,binding signal,ERF,"1.32 fold enrichment (6-mer frequency, TF over GST control)"
same,binding signal,ETV3L,"1.27 fold enrichment (6-mer frequency, TF over GST control)"
same,binding signal,ETS2,"1.29 fold enrichment (6-mer frequency, TF over GST control)"
same,binding signal,SPDEF,"1.41 fold enrichment (6-mer frequency, TF over GST control)"
same,binding signal,ETV7,"1.23 fold enrichment (6-mer frequency, TF over GST control)"
same,binding signal,ELF5,"1.16 fold enrichment (6-mer frequency, TF over GST control)"
same,binding signal,ETV3,"1.35 fold enrichment (6-mer frequency, TF over GST control)"
same,binding signal,ETV6,"1.18 fold enrichment (6-mer frequency, TF over GST control)"
